Cardio protect – cardioprotection against H2O2-induced cell death, primary screen, uHTS, H9c2 cells, ATPLite luminescence; H9c2 cardiomyocytes, H2O2 injury protection, 2 h; protection from H2O2 cell death, % at 20 µM; actives 0.63% (n = 360,000);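 active = compounds giving at least 50% protection of heart cells from peroxide-induced death in the single-dose screen, raw or plate-pattern-corrected value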
NTR1 ag – agonists of human NTR1, primary screen, imaging, U2OS cells, beta-arrestin-GFP, high content. Neurotensin receptor type 1 (Homo sapiens), P30989. NTR1-U2OS beta-arrestin-GFP spot imaging, agonist mode. activation, % at 20 µM. actives 0.17% (n = 330,000). AID 493036, 2011;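 active = activation at or above 40% of the spot to cytoplasm intensity ratio, with at least 20 cells analyzed; inconclusive = wells under 20 cells, flagged as cytotoxic or low count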
Target sequence (P30989 whole entry, looked up): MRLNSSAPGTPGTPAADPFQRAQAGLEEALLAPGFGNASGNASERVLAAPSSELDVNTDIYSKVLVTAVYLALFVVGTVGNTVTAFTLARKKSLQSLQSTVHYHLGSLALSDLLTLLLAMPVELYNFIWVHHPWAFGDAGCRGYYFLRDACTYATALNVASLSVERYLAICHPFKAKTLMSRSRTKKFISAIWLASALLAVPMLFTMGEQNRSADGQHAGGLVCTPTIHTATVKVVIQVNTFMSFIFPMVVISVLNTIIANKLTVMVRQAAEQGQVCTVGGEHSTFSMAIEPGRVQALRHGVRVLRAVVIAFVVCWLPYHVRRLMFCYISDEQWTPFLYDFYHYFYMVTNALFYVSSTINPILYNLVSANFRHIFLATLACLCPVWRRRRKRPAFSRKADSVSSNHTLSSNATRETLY
ALR inh – inhibitors of human ALR sulfhydryl oxidase, primary screen, biochemical, H2O2 detection, HRP-luminol luminescence, single point | inhibition, % (no concentration beside the values) | FAD-linked sulfhydryl oxidase ALR (Homo sapiens), P55789 | actives 3.8% (n = 290,000) | AID 485317, 2010 | purified ALR, DTT oxidation;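 active = mean replicate inhibition above about 79%, with every replicate also reaching it, limit read from the data; inconclusive = only one of the two criteria met; inactive = mean below limit and not every replicate reaching it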
Target sequence (P55789 whole entry, looked up): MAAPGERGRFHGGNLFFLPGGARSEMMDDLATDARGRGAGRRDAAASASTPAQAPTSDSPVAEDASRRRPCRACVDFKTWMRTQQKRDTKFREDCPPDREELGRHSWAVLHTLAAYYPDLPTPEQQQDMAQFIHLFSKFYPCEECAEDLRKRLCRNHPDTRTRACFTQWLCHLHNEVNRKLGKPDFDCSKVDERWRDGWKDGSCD
SUMO HTRF inh – inhibitors of in vitro SUMOylation cascade, primary screen, biochemical, HTRF, uHTS | SUMO-conjugating enzyme UBC9 (Homo sapiens), P63279 | HTRF SUMOylation assay, SAE1/SAE2 + UBC9 | inhibition, % at 35 µM | actives 0.36% (n = 290,000) | AID 2006, 2009; in the data active = inhibition above about 50%, passing the limit was not always enough; inconclusive = no clear call, values can overlap the other calls
Hits are given with their value; n = inactive; u = inconclusive; x = no result given. Compounds with a hit are over-represented: about 3.9% of the library has one in this group of screens.

SMILES	Cardio protect	NTR1 ag	ALR inh	SUMO HTRF inh
COc1ccc(NC(=O)CSc2nc(N)c(C(=O)Nc3ccc(N(C)C)cc3)s2)cc1	n	n	98.7	n
COc1cc(CNc2ccc(N3CCCCC3)cc2)ccc1OCC(=O)NC(C)(C)C	n	n	99	n
Cc1cnn(CCC(=O)NNC(=S)Nc2ccc(F)cc2)c1	n	n	82	n
Nc1nc2ccc(N3CCOCC3)cc2s1	n	n	98.4	n
C=CCOc1ccc(CNCCO)cc1OCC	n	n	x	n
CCCCOC(=O)Sc1nc2ccccc2o1	n	n	93	n
CCOc1ccc(NC(=O)c2cc3c(C)nc4ccccc4c3o2)cc1	61	n	x	n
COc1ccc(/C=N/NC(=O)CCN2CCN(c3ccccc3)CC2)c(OC)c1OC	n	n	n	n
FC(F)(F)c1nnc2ccc(N3CCCC3)nn12	51.5	n	n	n
CC(C)C(c1nnnn1C1CCCC1)N1CCc2ccccc21 (configuration not stated)	n	n	99	n
COc1cccc(Cn2nc(C(=O)O)c3ccccc3c2=O)c1	64.0	n	u	n
Nc1nc(Nc2ccccc2)n[nH]1	n	n	97.5	n
CCOC(=O)C1=C(c2ccccc2)NC(=O)NC1c1ccc(OC)cc1 (configuration not stated)	n	n	n	n
COc1cc([N+](=O)[O-])cc(/C=N/NC(=O)C(C)Nc2ccccc2C)c1O (configuration not stated)	63	n	x	n
CCCc1cc(=O)oc2cc(OCC(=O)Nc3ccc(S(N)(=O)=O)cc3)ccc12	n	n	n	x
COc1ccc(N2CCN(C(CNC(=O)C(=O)NCc3ccncc3)c3ccco3)CC2)cc1 (configuration not stated)	n	n	u	n
CCOC(=O)CSc1nc2cc(C(=O)OC)ccc2c(=O)n1CCN1CCOCC1	n	n	x	n
CCOC(=O)N1CCN(C(=O)CSCc2nc(-c3ccccc3F)oc2C)CC1	n	n	99.8	n
COCCn1c(SCC(=O)Nc2ccccc2OC)nc2ccccc2c1=O	n	n	n	n
CCOc1ccc(-n2c(SCC(=O)Nc3ccc(CC)cc3)nc3n[nH]c(C)c3c2=N)cc1	n	n	n	56
C=CCOc1ccc(CNc2ccc3[nH]c(=O)[nH]c3c2)cc1OCC	n	n	98	n
CC1CC(C)CN(C(=O)c2ccc3nc[nH]c3c2)C1 (configuration not stated)	n	n	n	n
COc1ccc(NC2CCCN(C(=O)CCN3CCCO3)C2)cc1 (configuration not stated)	n	n	95.7	n
O=C(NCC(c1cccnc1)N1CCN(c2ccc(F)cc2)CC1)c1ccc2c(c1)OCO2 (configuration not stated)	n	n	n	n
COc1ccc(C(C(=O)NC2CCCCC2)N(CC2CCCO2)C(=O)C2COc3ccccc3O2)cc1OC (configuration not stated)	n	n	x	n
SMILES	Cardio protect	NTR1 ag	ALR inh	SUMO HTRF inh
O=C(O)c1cc(S(=O)(=O)Nc2cccc(S(=O)(=O)N3CCCC3)c2)ccc1Cl	n	n	x	x
O=C(Nc1ccc(C(=O)N2CCOCC2)cc1)c1cnn2c(C(F)F)cc(-c3ccccc3)nc12	55	n	n	n
CSCCCNC(=S)Nc1ccc(N2CCOCC2)cc1	n	n	95.0	n
Cc1ccc(CNc2ccc3c(c2)nc(C)n3C)cc1	n	n	x	n
C=CCn1c(N)c(C(=O)Nc2ccccc2)c2nc3ccccc3nc21	n	n	n	91
O=C(c1ccccc1NS(=O)(=O)c1ccc(Br)s1)N1CCCC1	n	n	n	n
COc1cccc(/C=N/NC(=O)c2nc(-c3ccccc3)cc(-c3ccccc3)n2)c1	89	n	n	n
Cc1ccc(-c2csc3ncnc(N4CCN(C(=O)c5ccccc5)CC4)c23)cc1	n	n	n	n
CCc1oc2ccccc2c1C(=O)c1cc(Br)c(O)c(Br)c1	n	n	98	n
O=C(CCc1nc2ccccc2c(=O)[nH]1)NNC(=O)c1ccc(F)cc1	78.1	n	n	x
C=CCNC(=O)c1ccc(N(CC=C)S(C)(=O)=O)cc1	n	n	n	n
O=C(Cn1nnc(-c2ccccc2)n1)OCc1csc(-c2ccccc2)n1	n	n	98.8	n
Cc1ccc(N2C(=O)CC(Sc3cccs3)C2=O)cc1 (configuration not stated)	n	n	n	n
COc1ccc(-n2c(-c3ccc(Cl)cc3Cl)n[nH]c2=S)c(OC)c1	n	n	n	n
CCn1c(C)c(C(C)=O)c(NCc2ccccc2)nc1=S	n	n	98	n
Cc1ccc(NC(=O)NCc2nc3ccccc3n2C)cc1	n	n	n	n
CC(C)(O)C#Cc1ccc(C(=O)NCCC(=O)O)s1	n	n	n	n
O=C(NC(=S)NNC(=O)c1cccs1)c1ccc(Br)o1	n	n	99	n
COc1ccc(CSc2nc3ccccc3c(=O)[nH]2)cc1F	53.2	n	n	n
C=CCn1c(SCc2csc(-c3ccc(C)cc3)n2)nnc1-c1ccccc1OC	n	n	99	n
O=C(O)c1ccc(Sc2nnc(-c3cccc(Br)c3)o2)c([N+](=O)[O-])c1	n	n	99	n
O=C(NCCc1csc(-c2cccnc2)n1)c1ccco1	n	n	n	n
Cc1cc(-c2nn(-c3ccccc3F)cc2CN2CCCC(CO)C2)c(C)s1 (configuration not stated)	n	n	n	n
CC1CCCC(NC(=O)COC(=O)CSc2ccc3ccccc3c2)C1C (configuration not stated)	n	n	99.0	n
O=S(=O)(Nn1cnnc1)c1ccc2ccccc2c1	n	n	n	n
SMILES	Cardio protect	NTR1 ag	ALR inh	SUMO HTRF inh
COc1ccc(C(=O)CC(=O)C(=O)Nc2cccc(F)c2)cc1	n	n	80	n
N#C/C(=C\c1ccc(C(=O)O)cc1)c1nc2sc3c(c2c(=O)[nH]1)CCCC3	n	x	x	59.5
O=c1nccc(SCc2ccc(Cl)cc2Cl)[nH]1	n	n	98.7	n
COc1ccc(OC)c2c1sc(=NC(=O)C1CCCCC1)n2C	n	n	n	n
O=C(O)c1ccc2oc(SCC(=O)N3CCCCC3)nc2c1	n	n	n	n
COC(=O)c1sccc1NC(=O)c1ccccc1C(=O)O	n	n	n	x
CN1C=CC=C/C1=C1\SC(=S)N(c2ccccc2)C1=O	n	n	98.8	n
COc1ccccc1N=c1oc2cc(O)ccc2cc1C(N)=O	n	n	x	n
O=C(NCCN1CCOCC1)c1cc(-c2ccccc2)nc2ccccc12	n	x	x	x
COc1ccc(Nc2nc3ccccc3n2C)cc1	n	n	76.5	n
CC1=C(C(=O)NC2CCCc3c2cnn3-c2ccc(F)cc2F)OCCO1 (configuration not stated)	n	n	89	x
Cc1cccc(Nc2nc(N3CCOCC3)nc(N3CCOCC3)n2)c1	n	n	n	n

High-throughput results as filed in PubChem BioAssay.
